This is a sample that favours compounds with a hit; in the whole collection about 3.2% have one here.
CRFBP-R2 block: antagonists of CRF-BP/CRF-R2 complex, primary screen, cell-based, HEK293, calcium dye fluorescence, uHTS; CRF-induced calcium fluorescence; inhibition, % at 11.8 µM; actives 0.59% (n = 350,000);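 active = inhibition of the ligand-induced calcium signal above about 50% at the single tested concentration, limit read from the data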
aDG glyco up: activators of alpha-DG glycosylation, primary screen, uHTS, Pro5-aDG cells, AlphaScreen; AID 624168, 2012; activation, % at 10 µM; actives 0.22% (n = 360,000); alpha-DG glycosylation AlphaScreen (IIH6); 0% Pro5, 100% B10-LARGE cell signal;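 active = activation of at least 8% versus controls, or a plate z-score of at least 8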;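 note: Pro5 are CHO cells carrying HIG-tagged alpha-DG that lacks glycosylation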
H9c2 protect: cardioprotection against H2O2-induced cell death, primary screen, uHTS, H9c2 cells, ATPLite luminescence; H9c2 cardiomyocytes, H2O2 injury protection, 2 h; protection from H2O2 cell death, % at 20 µM; actives 0.63% (n = 360,000); AID 588492, 2011;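 active = compounds giving at least 50% protection of heart cells from peroxide-induced death in the single-dose screen, raw or plate-pattern-corrected value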;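 note: 0% = DMSO wells with peroxide and 100% = DMSO wells without peroxide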
PfGluPho inh: PfG6PD enzyme inhibitors, primary screen, biochemical, fluorescence intensity, uHTS; glucose-6-phosphate dehydrogenase-6-phosphogluconolactonase (Plasmodium falciparum 3D7); PfGluPho enzyme, NADPH resazurin-diaphorase fluorescence; inhibition, % at 20 µM; actives 0.78% (n = 350,000); AID 504690, 2011;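 active = inhibition reaching at least a set limit at 20 µM in the primary screen, cut at about 59% in these data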;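 note: 0% = DMSO wells with substrate and 100% = DMSO wells lacking glucose-6-phosphate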
CRFR2-BP ag: agonists of CRF-BP/CRF-R2 complex, primary screen, cell-based, HEK293, calcium dye fluorescence, uHTS. CRF-binding protein / CRF receptor 2 complex (human). calcium dye fluorescence (FLIPR); percent of saturating CRF peptide response. activation, % at 13.2 µM. actives 0.46% (n = 350,000);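 active = activation of at least 50%, plus an integration ratio under a set limit after plate pattern correction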;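 note: plate controls were neutral control wells without compound for no effect and CRF at EC100 for full effect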
FAS TE block: FAS thioesterase domain inhibitors, primary screen, biochemical, fluorescence intensity, uHTS; Fatty acid synthase (Homo sapiens), P49327; recombinant FAS-TE, OMFH fluorogenic substrate, fluorescence endpoint; inhibition, % at 15 µM; actives 0.67% (n = 360,000);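 active = compounds whose normalised, plate-corrected inhibition of enzyme fluorescence in the single-dose primary screen is 50% or more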;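 note: 0% = DMSO with enzyme and 100% = substrate without enzyme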
PfG6PD confirm: PfG6PD inhibitors, hit retest, confirmation, biochemical, fluorescence intensity, single concentration; shares compounds with PfGluPho inh; recombinant PfGluPho, NADPH-diaphorase-resazurin fluorescence; inhibition, % at 20 µM; actives 34% (n = 2,400);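 active = inhibition of at least 50% at 20 µM in any single replicate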;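 note: 0% = DMSO with substrate and 100% = DMSO lacking glucose-6-phosphate substrate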
Diaphorase 10uM: diaphorase inhibitors and chemical oxidizers, confirmation, counter-screen for P. falciparum G6PD inhibitor project, biochemical, fluorescence intensity, 10 µM NADPH; shares compounds with PfGluPho inh; diaphorase-coupled resazurin reduction, NADPH 10 uM; inhibition, % at 20 µM; actives 39% (n = 820);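 active = average inhibition reaching 50% or more with the compound at 20 µM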;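 note: resorufin red fluorescence formed as diaphorase reduces resazurin using NADPH; 0% = DMSO with enzyme and 100% = DMSO without enzyme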
Diaph ctr 30uM: diaphorase inhibitors and chemical oxidizers, confirmation, counter-screen for P. falciparum G6PD inhibitor project, biochemical, fluorescence intensity, 30 µM NADPH | AID 504863, 2011 | Diaphorase/resazurin coupled assay, resorufin fluorescence | inhibition, % at 20 µM | actives 29% (n = 820) | shares compounds with PfGluPho inh;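 active = inhibition averaging 50% or more, tested at 20 µM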;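 note: 0% = DMSO with enzyme and 100% = DMSO wells lacking diaphorase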
Active calls of the source: *; . = no result shown.

SMILES | CRFBP-R2 block | aDG glyco up | H9c2 protect | PfGluPho inh | CRFR2-BP ag | FAS TE block | PfG6PD confirm | others
CCOc1ccccc1Oc1nc(-c2ccccc2O)nc2ccccc12 | -6 | 0 | -6 | 86* | 2 | 13 | 15
Cc1cc(-c2cc(C)c(N)cc2C)c(C)cc1N | 24 | 0 | 1 | 4 | -5 | -4 | .
CCOC(=O)/C(=N/Nc1ccc(OC)cc1)N1CCCc2ccccc21 | 24 | 0 | 0 | 112* | -1 | 27 | 58* | Diaphorase 10uM=56*;Diaph ctr 30uM=51*
CCOc1cc(/C=N/O)cc(Br)c1OCc1ccc(Cl)cc1 | -33 | 0 | -4 | 76* | 20 | -14 | 4
CCOC(=O)c1c(C)n(C)c2cc(Br)c(O)c(O)c12 | 0 | 0 | 7 | 68* | -2 | -5 | 18
Cc1ccc(C(=O)Nc2ccc(O)cc2C(=O)O)cc1 | -10 | 0 | -9 | 66* | -3 | -4 | 39
COc1ccc(S(=O)(=O)NC(=O)C2(C)CCN2C(=O)C(C)(C)c2ccccc2)cc1 (stereo unspecified) | . | 0 | 2 | . | . | -7 | .
O=C(CCS(=O)(=O)c1ccc(F)cc1)Nc1nc(-c2ccncc2)cs1 | -19 | 0 | -2 | 61* | 0 | -5 | 12
Cc1ccc(C)c(CSC2=NCCN2S(=O)(=O)c2ccccc2)c1 | -5 | 0 | -6 | 62* | 2 | 27 | -3
C[n+]1c2cc(N)ccc2cc2ccc(N)cc21 | -209 | 0 | -38 | 78* | 225* | -150 | 19
O=C(CCc1ccccc1)Nc1cc(C(=O)O)cc(C(=O)O)c1 | 5 | 0 | -2 | -19 | 0 | -6 | .
CCOC(=O)c1sc(=S)n(-c2ccc(F)c(F)c2)c1N | 1 | 0 | 4 | 50 | -1 | -3 | .
CC/C(=N\Nc1ccc([N+](=O)[O-])cc1)c1ccccc1 | -19 | 1 | -22 | 74* | 0 | 48 | -15
C1CCN(Cc2nnnn2CC2CCCO2)CC1 (stereo unspecified) | 12 | 0 | 3 | 14 | -2 | -9 | .
C#CCN(Cc1ccccc1)S(=O)(=O)C=C | -2 | . | . | -2 | -1 | . | .
CC(C)(C)c1cc(C(=S)N2CCN(CCO)CC2)cc(C(C)(C)C)c1O | -7 | 0 | 0 | 60* | 1 | -6 | 11
COc1ccc2oc(C(=O)N(C)Cc3ccc(OC(F)F)cc3)c(C)c2c1 | 29 | 0 | -1 | 1 | -1 | 23 | .
CC(C)(C)c1ccc(C(=O)Nc2cccc3c(=O)[nH][nH]c(=O)c23)cc1 | -65 | 0 | -17 | -12 | 46 | 2 | .
O=c1cc(CN2CCN(c3ccc(O)cc3)CC2)nc2scc(-c3ccccc3)n12 | 25 | 0 | -3 | 65* | 1 | -3 | 29
CCCCN(C(=O)c1cc(CC)c(C)s1)c1c(N)n(CCC)c(=O)[nH]c1=O | -6 | 0 | 1 | 1 | 0 | -1 | .
Cc1cc(/C=C2/C(=N)N3C(=NC2=O)SN=C3S(C)(=O)=O)c(C)n1-c1ccc(F)cc1 | 25 | 0 | -8 | -5 | 3 | 3 | .
CCCn1c(NC(=O)CN2C(=O)NC3(CCCCC3)C2=O)nc2ccccc21 | -12 | 0 | 2 | 12 | 1 | -6 | .
OC(COc1ccc(CNCCc2ccccc2F)cc1)CN1CCCCC1 (stereo unspecified) | 0 | 1 | 6 | -5 | 1 | -9 | .
CC1=NOC(=O)/C1=C\c1ccc(-c2ccccc2Br)o1 | -32 | 0 | -23 | 95* | 51* | -5 | 51* | Diaphorase 10uM=-5;Diaph ctr 30uM=-2
CCCCCCC(=O)O | 8 | 0 | 0 | -2 | 0 | -9 | .
SMILES | CRFBP-R2 block | aDG glyco up | H9c2 protect | PfGluPho inh | CRFR2-BP ag | FAS TE block | PfG6PD confirm | others
Cc1cc2nc(-c3ccc(SCc4ccc(C(=O)O)cc4)nc3)[nH]c2cc1C | 9 | 0 | 2 | 72* | -1 | 2 | 30
CCn1cc(/C=C(\NC(=O)c2ccccc2F)C(=O)N2CCN(C)CC2)c2ccccc21 | -1 | 1 | 8 | 14 | 1 | -5 | .
COC(=O)c1scc(C)c1S(=O)(=O)Nc1ccc(C)cc1 | 13 | 0 | -2 | 70* | -1 | 2 | 21
CC(C)(C)c1ccc(C(=O)Nc2sc3c(c2C(=O)O)CCC3)cc1 | -38 | 0 | -9 | 76* | 2 | 9 | 59* | Diaphorase 10uM=34;Diaph ctr 30uM=15
COc1ccccc1NC(=O)c1ccc2[nH]c(C)c(C)c2c1 | -16 | 0 | -8 | 81* | -3 | 8 | 32
COc1cccc(N2CCN(Cc3nc4scc(-c5ccccc5)c4c(=O)[nH]3)CC2)c1 | -11 | 0 | -9 | 4 | 12 | 13 | .
Cc1ccc(C(=O)Nc2nnc(S(=O)(=O)N3CCCCCC3)s2)cc1 | -4 | 0 | -17 | 68* | 0 | 0 | 6
COc1ccc(N=Cc2[nH]c3ccccc3c2O)cc1 | -1 | 0 | -6 | 59* | 1 | -23 | 15
O=C(Nc1ccc2c(c1)Cc1ccccc1-2)c1cc2ccccc2o1 | -4 | 0 | -1 | -9 | 3 | -3 | .
Cc1ccc(C(=O)N2CCN(c3ccccc3F)CC2)cc1NC1=NC2CS(=O)(=O)CC2S1 (stereo unspecified) | 6 | 0 | 3 | -2 | 1 | -5 | .
Cc1ccc2nc3sc(C(=O)N4CCOCC4)c(N)c3cc2c1 | 2 | 0 | -1 | 84* | -4 | 1 | 52* | Diaphorase 10uM=61*;Diaph ctr 30uM=40
Cc1ccc(S(=O)(=O)Nc2ccc3c4c(cccc24)CC3)c(C)c1 | -22 | 2 | -24 | 74* | -1 | 11 | 26

From PubChem
